Measurements: PubChem BioAssay (NCATS)
Inconclusive results are not listed. Where a call stands in place of a potency, no number is given. Values without a mark were called inactive. The source made the active and inactive calls. The call rests on the fitted dose curve; in most records, active means well fitted curve in the direction sought with a large enough effect; inconclusive means small, poorly fitted or top-dose-only effect, or another doubt; inactive means no such curve, though single readings can be large; an effect the other way counts as inactive or inconclusive.

Assay: High Content Imaging Cell-Based qHTS for Inhibitors of the mTORC1 Signaling Pathway in MEF (Tsc2-/-, p53-/-) Cells (AID 2666);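 further: percent of cells scored positive for phospho-rpS6 Ser235/236 immunostaining by imaging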
Settings: series mostly up to 38.3 µM
Procedure, shortened: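 Inhibition of rpS6 phosphorylation is measured by immunofluorescence imaging in empty-vector Tsc2-/-, p53-/- mouse embryonic fibroblasts after 24 hrs compound exposure at 37 degree Celsius. Results are reported as % positive cells per well.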
Potency means the concentration at half of the fitted maximal effect.

SMILES | outcome | Potency
CCN(CCCl)Cc1ccccc1Br | inactive | –
C=CCN1C[C@@H](C)N([C@H](c2ccc(C(=O)N(CC)CC)cc2)c2cccc(OC)c2)C[C@@H]1C | inactive | –
N#CCCN | inactive | –
C[C@@H]1O[C@@H](O[C@H]2C[C@@H](O)[C@]3(CO)[C@@H]4C(CC[C@]3(O)C2)[C@@]2(O)CC[C@H]([C@@H]3COC(=O)C3)[C@@]2(C)C[C@H]4O)[C@H](O)[C@H](O)[C@H]1O (stereo partly specified) | inactive | –
N#C/C(=C/c1ccc(O)c(O)c1)C(N)=S | inactive | –
N=C(N)c1ccc(CS(=O)(=O)F)cc1 | inactive | –
CCCN1CCc2cccc3c2[C@H]1Cc1ccc(O)c(O)c1-3 | inactive | –
COc1ccc2c(c1)c(CCN1CCOCC1)c(C)n2C(=O)c1cccc(Cl)c1Cl | inactive | –
CC(=O)c1c(O)c(C)c(O)c(Cc2c(O)c3c(c(C(=O)/C=C/c4ccccc4)c2O)OC(C)(C)C=C3)c1O | inactive | –
CC(N)c1cccc(Cl)c1Cl (stereo unspecified) | inactive | –
C=CCN1CCc2cccc3c2[C@H]1Cc1ccc(O)c(O)c1-3 | inactive | –
CCN1C[C@@]2(COC)C3[C@@H](OC)C4[C@@H]1C3([C@@H]1C[C@]3(O)[C@H](OC(=O)c5ccccc5)[C@@H]1[C@]4(OC(C)=O)[C@@H](O)[C@@H]3OC)[C@H](OC)C[C@H]2O | inactive | –
C[N+]1(C)CCc2cc3c(cc2[C@H]1[C@@H]1OC(=O)c2c1ccc1c2OCO1)OCO3 | inactive | –
CCCn1c(=O)c2[nH]c(C3CCCC3)nc2n(CCCOC(=O)c2ccc(S(=O)(=O)F)cc2)c1=O | inactive | –
COc1ccc2c(c1O)-c1cccc3c1[C@@H](C2)N(C)CC3 | inactive | –
CCCN1CCC[C@@H](c2cccc(O)c2)C1 | inactive | –
CCCC[N+]1(C)C2CC(OC(=O)[C@H](CO)c3ccccc3)CC1C1OC12 (stereo partly specified) | inactive | –

SMILES | outcome | Potency
CC(=O)OCC1=C(C(=O)O)N2C(=O)[C@@H](NC(=O)CCC[C@@H](N)C(=O)O)[C@H]2SC1 | inactive | –
C[N+]1(C)C2CCC1CC(OC(=O)c1c[nH]c3ccccc13)C2 (stereo unspecified) | inactive | –
Cc1cc([C@@H]2CCCN2C)on1 | inactive | –
NC(Cc1cc(O)c(O)cc1O)C(=O)O (stereo unspecified) | inactive | –
Ic1ccccc1CNC1C2CCN(CC2)C1C(c1ccccc1)c1ccccc1 (stereo unspecified) | – | 16.5 µM (active)
C[C@H](N)Cc1cccc(C(F)(F)F)c1 | inactive | –
CC(C)(O)[C@@H]1C2OC(=O)[C@@H]1[C@]1(O)C[C@H]3O[C@]34C(=O)O[C@H]2[C@]14C (tested in a mixture with another compound) | inactive | –
CC(C)[C@@]1(NC(=O)[C@@H]2C[C@@H]3c4cccc5[nH]cc(c45)C[C@H]3N(C)C2)O[C@@]2(O)[C@@H]3CCCN3C(=O)[C@H](Cc3ccccc3)N2C1=O | inactive | –
NC(=O)CI | inactive | –
CCS(=O)(=O)Nc1cccc(C(=C2CCCCC2)c2cnc[nH]2)c1 | inactive | –
CC(C)(C)c1cc(C=C(C#N)C#N)cc(C(C)(C)C)c1O | inactive | –
C=CCN(C1=NCCN1)c1c(Cl)cccc1Cl | inactive | –
CN1CC[C@@]2(C)c3cc(OC(=O)Nc4ccccc4)ccc3N(C)[C@@H]12 | inactive | –
CCNC(=O)[C@H]1O[C@@H](n2cnc3c(N)ncnc32)[C@H](O)[C@@H]1O | inactive | –
N[C@@H](Cn1ccc(=O)[nH]c1=O)C(=O)O | inactive | –
O=[N+]([O-])/C=C/c1ccc2c(c1)OCO2 | inactive | –

Assay: High Content Imaging Cell-Based qHTS for Inhibitors of the mTORC1 Signaling Pathway in MEF Cells (AID 2667);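 on activity change, negative = inhibition: Tsc2-/- p53-/- MEFs stably re-expressing wild-type Tsc2 exposed 24 h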
Settings: series mostly up to 38.3 µM; activity change, negative = inhibition: at the top concentration
Procedure, shortened: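 Fixed-cell imaging of phospho-S6 (Ser235/236, Alexa-488) after 24 hrs of compound treatment at 37 degree Celsius. Signal was normalized to Hoechst, and thresholds from the highest and lowest wells split cells into % active versus % non-active.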

SMILES | activity change, negative = inhibition | Potency
C=CCN1C[C@@H](C)N([C@H](c2ccc(C(=O)N(CC)CC)cc2)c2cccc(OC)c2)C[C@@H]1C | -100% | –
N#CCCN | -100% | –
N#C/C(=C/c1ccc(O)c(O)c1)C(N)=S | -100% | –
N=C(N)c1ccc(CS(=O)(=O)F)cc1 | -100% | –
CCCN1CCc2cccc3c2[C@H]1Cc1ccc(O)c(O)c1-3 | -100% | –
COc1ccc2c(c1)c(CCN1CCOCC1)c(C)n2C(=O)c1cccc(Cl)c1Cl | -8.16% | –
CC(=O)c1c(O)c(C)c(O)c(Cc2c(O)c3c(c(C(=O)/C=C/c4ccccc4)c2O)OC(C)(C)C=C3)c1O | -100% | –
C=CCN1CCc2cccc3c2[C@H]1Cc1ccc(O)c(O)c1-3 | – | 7.36 µM (active)
CCN1C[C@@]2(COC)C3[C@@H](OC)C4[C@@H]1C3([C@@H]1C[C@]3(O)[C@H](OC(=O)c5ccccc5)[C@@H]1[C@]4(OC(C)=O)[C@@H](O)[C@@H]3OC)[C@H](OC)C[C@H]2O | -100% | –
CCCN1CCC[C@@H](c2cccc(O)c2)C1 | -100% | –
CCCC[N+]1(C)C2CC(OC(=O)[C@H](CO)c3ccccc3)CC1C1OC12 (stereo partly specified) | -100% | –
CC(=O)OCC1=C(C(=O)O)N2C(=O)[C@@H](NC(=O)CCC[C@@H](N)C(=O)O)[C@H]2SC1 | -100% | –
Cc1cc([C@@H]2CCCN2C)on1 | -100% | –
NC(Cc1cc(O)c(O)cc1O)C(=O)O (stereo unspecified) | -100% | –
Ic1ccccc1CNC1C2CCN(CC2)C1C(c1ccccc1)c1ccccc1 (stereo unspecified) | – | 6.56 µM (active)
C[C@H](N)Cc1cccc(C(F)(F)F)c1 | -100% | –
CC(C)(O)[C@@H]1C2OC(=O)[C@@H]1[C@]1(O)C[C@H]3O[C@]34C(=O)O[C@H]2[C@]14C (tested in a mixture with another compound) | -100% | –
CC(C)[C@@]1(NC(=O)[C@@H]2C[C@@H]3c4cccc5[nH]cc(c45)C[C@H]3N(C)C2)O[C@@]2(O)[C@@H]3CCCN3C(=O)[C@H](Cc3ccccc3)N2C1=O | -100% | –
NC(=O)CI | -100% | –
CCS(=O)(=O)Nc1cccc(C(=C2CCCCC2)c2cnc[nH]2)c1 | -100% | –
CC(C)(C)c1cc(C=C(C#N)C#N)cc(C(C)(C)C)c1O | – | 2.33 µM (active)
CCCCCCC(C)(C)c1ccc([C@@H]2C[C@H](O)CC[C@H]2CCCO)c(O)c1 | -29% | –
CCNC(=O)[C@H]1O[C@@H](n2cnc3c(N)ncnc32)[C@H](O)[C@@H]1O | -100% | –
